For 17 molecules, binding signal results are on record in article PMC12136788.

Substitutions are numbered along the chain they refer to. The full ranking holds about 24,000 sequences; the median of “enrichment r” is about 0.99, and the highest 2% start at about 3.7. The sample holds the highest values, similar sequences and a random draw of the others, so the mix is not that of the screen.

To fix the notation:
T1: UNK ZnF1-3 (human, UniProt Q9C0B0 31-174)
T1 sequence: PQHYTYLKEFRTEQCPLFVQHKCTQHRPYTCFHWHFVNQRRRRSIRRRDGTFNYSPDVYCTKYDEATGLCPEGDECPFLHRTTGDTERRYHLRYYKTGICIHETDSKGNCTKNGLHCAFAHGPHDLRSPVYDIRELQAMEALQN

B1: chr2:166767530:166767531:+_ENSMUSG00000002718_ENSMUST00000002790|mus_mus|FALSE|FALSE (ssRNA)
RNA: GGGAGUUCUACAGUCCGACGAUCAAAUAUUUCUUGUAAUGCUAGUGCCCCAUACUUAAUGCAAUAUAAGUUAAUAAACACUAAGAAACUCUUGAUAAACUUGGUGGUCUUGGAGUUUUGCAGUCUCUGGAAUAGUAGAAUGAACAACAGAGGAUUGAGCAUCA
B2: 85396044_85398007_762_3pUTR_ENSMUSG00000021549_ENSMUST00000109552|mouse|control|control (ssRNA)
RNA: GGGAGUUCUACAGUCCGACGAUCCACCAAUGUAGUAAUCACCACACAUAGCAAUAAUCCUAAAAUGAUUGACAACAUUUGUCUGACUAAGGAAUGAAAGUACAAAGGACCCCGGCCUCCGAUCACUCUCUCUUAUAAGAUAGCCAACAGAGGAUUGAGCAUCA
B3: chr9:115598534:115598535:+_ENSG00000148158_ENST00000374232|hu_mus|motif|central (ssRNA)
RNA: GGGAGUUCUACAGUCCGACGAUCCAGCUUAUAGCCUCCGGUGACGUGCUUGACUGACUCACCCACUCUGCUCAGCAAUGCGGUCCCUUGCUUCUUGUAGGCAUUCAGGUCCUUAGCAGUGAGGAACACAUUGAAGUGUUCAUUCAACAGAGGAUUGAGCAUCA
B4: chr8:41682716:41682717:-_ENSMUSG00000039431_ENSMUST00000048898|mus_hu|motif|central (ssRNA)
RNA: GGGAGUUCUACAGUCCGACGAUCCACAUCGCUGAGCUGCCAGUAAUGAUUAGGGAGGCCCAUCCGCGUGUAUUCUUCACGGAGAUCGAUCAGCACCCAGCCUUGCUCUCUUUCUUCUUUAUCCAGCAUGGGGUUGAAUGAAAACAACAGAGGAUUGAGCAUCA
B5: 34871406_34871526_3634_3pUTR_ENSMUSG00000037503_ENSMUST00000047534|mouse|control|control (ssRNA)
RNA: GGGAGUUCUACAGUCCGACGAUCAUGGUGGUGGGUUUGCUUCUCCAGAGUCAAGGAGCUUACAGUUUCCAAUACUCCACAACUCUAAACUGCAAGCAGCAGCAGCCGAGGAAGGAAGGCCCCUAGCCUCAGGGACGGCAGCAGCAACAGAGGAUUGAGCAUCA
B6: chr7:23239867:23239868:+_ENSG00000136243_ENST00000258742|hu_hu|FALSE|FALSE (ssRNA)
RNA: GGGAGUUCUACAGUCCGACGAUCCCCAAAACCAGCAGGGCUUCCAGAAGAGGCAGCAGCAAAUCCAGAGUUUGUUUUAAAACUAAAGUUCUGAGCAUUAUCACUGCUGCUGUUAUUGACUGGAAAGCCUGGCGACAUAAAUGUCAACAGAGGAUUGAGCAUCA
B7: chr3:38349274:38349275:-_ENSMUSG00000044864_ENSMUST00000156038|mus_mus|FALSE|FALSE (ssRNA)
RNA: GGGAGUUCUACAGUCCGACGAUCAAAUGACCAAGUACAGCAAGCAGGCUGGCUACAGCACCCUGGUCAGCCUGGUCCUCGCCAGAAGCUGUUUUUGUUCUACUUUAAAUCAGUUAAUAAUAAAAACAAAACAAAAGGGAAAAACAACAGAGGAUUGAGCAUCA
B8: chr4:155540527:155540528:-_ENSMUSG00000041936_ENSMUST00000154494|mus_hu|FALSE|FALSE (ssRNA)
RNA: GGGAGUUCUACAGUCCGACGAUCGCCUGGACGGAAGGGAGGCCGGGCCAGCAGUCCCUCCGGCCAACACUCAGGCAAGAAAAUCAUAUCAAAAAGCAACAAGUUUACAAAAAUAGAAAAUAAUUACAGCGGGCGCGGGGCUCUCAACAGAGGAUUGAGCAUCA
B9: chr2:104430758:104430759:+_ENSMUSG00000027176_ENSMUST00000028599|mus_mus|motif|central (ssRNA)
RNA: GGGAGUUCUACAGUCCGACGAUCGGGACUACAACGUACGCACCAGCCGGCAAAGGGAAGCUAGAAAAGGAAAAUUAAACGGAAGGCAAACCCCACCAAAACCAGGAACACUACCCCUGUCCCUCAGAGCCAAAGCCGCCGCCACAACAGAGGAUUGAGCAUCA
B10: chr4:140556289:140556290:+_ENSMUSG00000036622_ENSMUST00000037055|mus_mus|mus_mus_mus_hu_False|8_78 (ssRNA)
RNA: GGGAGUUCUACAGUCCGACGAUCGAUGGAGCUCACCAGGCCCCCUUUUGCCGUGCAGAACCCUGUCCGGGUCACCACUGCCAGGACGUGCGGUCCCACAUAGGCCCGGGCCUGCAAGAUGAGGGUCCCACAGAAGAGUGUGUGCAACAGAGGAUUGAGCAUCA
B11: chr18:64617603:64617604:-_ENSMUSG00000024588_ENSMUST00000025484|mus_mus|FALSE|FALSE (ssRNA)
RNA: GGGAGUUCUACAGUCCGACGAUCGCGGGAGGCACACUGGAAGCCAGUUUGGCCUACAUAGGGCAAGCGAGAAAUAAGAUAAAAUAAGAUAAAACACAGGCAAGAGAGAAAUCACAGUUUGUGCCCAGACAAACGUGGCUUCUGCAACAGAGGAUUGAGCAUCA
B12: chr12:86311719:86311720:-_ENSMUSG00000042350_ENSMUST00000043169|mus_hu|FALSE|FALSE (ssRNA)
RNA: GGGAGUUCUACAGUCCGACGAUCGACUGCCAAAGGACGCCCCAGGAUCCCGAGCCGGGGGUUGCAGCGCGACGAAGUUCCACCUCCGCUGUCCUGGGAAGGGGCGGCAGCACUCAGCAGAAGACGGGCUCCCCACUCUCCCACCAACAGAGGAUUGAGCAUCA
B13: chr15:100311029:100311030:-_ENSMUSG00000044636_ENSMUST00000061457|mus_mus|motif|central (ssRNA)
RNA: GGGAGUUCUACAGUCCGACGAUCGCCUGGUCUACAUAGCAAGUCCCAGGCCAGCCAGGGCUGUUUAGCAACACACUGCCGGAAAAAAAAAAAAGAAAAAAGAAAAGAAAAGAAAAGAAAAGAAAAGAAAAGAAAAGAAAAGAACAACAGAGGAUUGAGCAUCA
B14: 91351710_91351830_385_5pUTR_ENSMUSG00000055013_ENSMUST00000027521|mouse|control|control (ssRNA)
RNA: GGGAGUUCUACAGUCCGACGAUCAAGAAAAAGAAAAAGAAAAAGAAAAGAACGCUGAGGAUGAAGCAGUAGAGGGGCUCAGUUCAUAGCAGGGACCAGCGUCCCGGGUCAGCGGGCCGUCCGGGAAGACCGCGGCGCCAUGGACAACAGAGGAUUGAGCAUCA
B15: chr15:100311029:100311030:-_ENSMUSG00000044636_ENSMUST00000061457|mus_mus|FALSE|FALSE (ssRNA)
RNA: B13 RNA with G80U, G81A
B16: chr2:181041410:181041411:-_ENSMUSG00000027581_ENSMUST00000103045|mus_hu|FALSE|FALSE (ssRNA)
RNA: GGGAGUUCUACAGUCCGACGAUCAGCAUGAAGCUGGGGGCGGGGGUGGGGGAGGAGGAACAAAAGUUGCAUCUAGACAGAGGUGAACGAAACAAAACCAAAACCCGAACGUGUUCUGUCGCAGGAUGGGCGCCGCCCGUCCCGCAACAGAGGAUUGAGCAUCA
B17: chr9:108469239:108469240:-_ENSMUSG00000070283_ENSMUST00000074208|mus_hu|FALSE|FALSE (ssRNA)
RNA: GGGAGUUCUACAGUCCGACGAUCGGGAAGCUCAACGGGCGGACAGCGCAGCGAGGGUCGCGCUCGGUACAAGCUACGUAGCGCGAGAGCGGUGGCCAUGGCUGACCAACGCGCGGCGAAGUCGUCACCGGCGCCGUUAGUCCCCAACAGAGGAUUGAGCAUCA

The target in this experiment is T1, UNK ZnF1-3. Kind of experiment: nsRBNS (natural sequence RNA bind-n-seq); RBNS binding buffer (assumed for nsRBNS): 25 mM Tris pH 7.5, 150 mM KCl, 3 mM MgCl2, 0.01% Triton X-100, 500 ug/ml BSA, 20 U/ml SUPERase-In, 4 C; UNK is unkempt and MSI1 is Musashi-1; names of the RNAs are library labels; protein concentration not given here; high values mean tight binding.
As to B1, the binding signal was determined as 1.05 enrichment R.

On to B2, for which the binding signal is 0.49 enrichment R.

On to B3, for which the binding signal was determined as 0.691 enrichment R.

The molecule B4 displayed a binding signal of 1.07 enrichment R.

In turn, B5 registered a binding signal of 1.48 enrichment R.

On to B6, for which the binding signal was determined as 0.668 enrichment R.

B7 gave a binding signal of 0.882 enrichment R.

As for B8, the binding signal came to 4.13 enrichment R.

Molecule B9 returned a binding signal of 2.17 enrichment R.

The molecule B10 came in with a binding signal of 1.02 enrichment R.

Consider B11, for which the binding signal was determined as 3.43 enrichment R.

Regarding B12, the binding signal was determined as 1.33 enrichment R.

In turn, B13 showed a binding signal of 4.43 enrichment R.

B14 yielded a binding signal of 4.11 enrichment R.

For the molecule B15, the binding signal is 4.34 enrichment R.

For the molecule B16, the binding signal was 3.3 enrichment R.

As to B17, the binding signal came to 0.446 enrichment R.
